Reference: PubChem BioAssay AID493185 (National Center for Advancing Translational Sciences (NCATS), 2011)
Activity calls are given as the source filed them. A call without a number means that no potency is given here. Calls follow the shape of the dose curve; as a rule, active = well fitted activation curve with a large enough effect; inconclusive = small, poorly fitted or top-dose-only effect; inactive = no such curve, though single readings can be large or run the other way.

assay: Counterscreen for Identifying a Potential Treatment of Ataxia-Telangiectasia: Hit Validation; details: cell-free AlphaLISA/AlphaScreen artifact counterscreen, PBS only, no cells; series mostly up to 76.9 µM
Method in brief: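 Cell-free AlphaLISA counterscreen: compounds (up to 76.7 uM final) in PBS with detection mix of anti-pKAP1 and anti-KAP1 antibodies on donor/acceptor beads plus lysis buffer, incubated 6 hr at 25C before AlphaScreen read.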

Row | SMILES | Potency
1 | COc1cc(C(=O)NCCC(=O)NCCCN2CCCCC2)cc(OC)c1OC | inactive
2 | O=C1/C(=C/c2ccc(N3CCOCC3)o2)SC(=Nc2ccccc2)N1CCc1c[nH]c2ccccc12 | inactive
3 | CCOC(=O)c1ccccc1NC(=O)c1ccc2nc[nH]c2c1 | inactive
4 | CC1=NOC2(C1)N(C)c1ccccc1C2(C)C (configuration not stated) | inactive
5 | COc1cccc(CNCc2ccc(OC)c3ccccc23)c1OC | inactive
6 | O=C(O)CCCN1C(=O)/C(=C/C=C/c2ccco2)SC1=S | inactive
7 | Cc1nn(CC(=O)N(C)Cc2ccc(F)cc2)c(C)c1[N+](=O)[O-] | inactive
8 | O=C(O)CCCC(=O)N1N=C(c2ccccc2)CC1c1cccs1 (configuration not stated) | inactive
9 | Cc1cccc(NC(=O)/C(C#N)=C/c2ccc(F)cc2)n1 | inactive
10 | O=C(C[n+]1cccc2ccccc21)c1ccc(NC(=O)c2ccccc2)cc1 | inactive
11 | CC(=O)Nc1ccc(S(=O)(=O)NCC2(N3CCOCC3)CCCCC2)cc1 | inactive
12 | C=CCSc1nc2ccccc2n1C(=O)/C=C/c1cc(OC)c(OC)c(OC)c1 | inactive
13 | O=C(c1ccc(F)cc1)c1ccc(N2CCCCC2)cc1 | inactive
14 | O=C(N/N=C/c1ccncc1)c1ccc(COc2cccc3cccnc23)cc1 | inactive
15 | Cc1oc2ccc(OCc3ccc(Br)cc3)cc2c1C(=O)O | inactive
16 | O=C(C[n+]1ccc2c(c1)nnn2-c1ccccc1)c1ccc(Cl)cc1 | inactive
17 | CCc1ccc(NC(=O)CNCc2ccc(OC)c(OC)c2)cc1 | inactive
18 | COc1ccc2nc(C)cc(Nc3ccc(C(=O)O)cc3)c2c1 | inactive
19 | Cc1nn(-c2ccccc2)c2nc(C(Cl)(Cl)Cl)[nH]c(=O)c12 | inactive
20 | CCOC(=O)Cc1csc(NC(=O)CSc2nnc(C(C)C)n2C)n1 | inactive
21 | C/C=C\C=C/C(=O)Nc1cccc(C2=NOC3(C2)C[C@@H](C(N)=O)N(C(=O)COc2ccc(Cl)cc2)C3)c1 (some centres not stated) | inactive
22 | COc1ccc(Nc2cc3n(c(=O)n2)CCc2cc(OC)c(OC)cc2-3)cc1 | inactive
